Test results: PubChem BioAssay (NCI)
About 79,000 compounds went through this panel and 15% of them were active in at least one assay; those are over-represented in the sample as a whole. A number with no mark means an inactive call. The source made the active and inactive calls. No stated cut-off is given here; in the data, active means growth inhibition above about 70%; inactive means the rest.

Key:
[1] = NCI Yeast Anticancer Drug Screen. Data for the rad50 strain (AID 155);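 further: 0% = growth of vehicle-only cultures of the same strain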; details: S. cerevisiae rad50 strain growth inhibition; at 50.0 µM; active compounds read high
Summary of the method: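 A DNA repair-deficient yeast mutant serves as the test organism; compound-induced growth inhibition is calculated against vehicle-treated cells.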

[2] = NCI Yeast Anticancer Drug Screen. Data for the mec2-1 strain (AID 157); details: S. cerevisiae mec2-1 strain, at 50.0 µM, active compounds read high
Summary of the method: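 Yeast mec2-1 mutant treated with compound. Readout: growth inhibition vs vehicle controls.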

[3] = NCI Yeast Anticancer Drug Screen. Data for the sgs1 mgt1 strain (AID 161);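 further: 0% = growth of cultures given vehicle only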; details: S. cerevisiae sgs1 mgt1 strain, at 50.0 µM, active compounds read high
Summary of the method: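 Genetically altered yeast, compound exposure, growth inhibition relative to vehicle.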

[4] = NCI Yeast Anticancer Drug Screen. Data for the cln2 rad14 strain (AID 165);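 further: 0% = growth equal to vehicle treated cultures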; details: S. cerevisiae cln2 rad14 strain, at 50.0 µM, active compounds read high
Summary of the method: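 cln2 rad14 yeast strain; compound exposure; growth inhibition read vs vehicle controls.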

[5] = NCI Yeast Anticancer Drug Screen. Data for the bub3 strain (AID 167); details: S. cerevisiae bub3 mutant strain, at 50.0 µM, active compounds read high
Summary of the method: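 Inhibition values come from growth of compound-treated mutant yeast normalised to vehicle-treated controls.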

[6] = NCI Yeast Anticancer Drug Screen. Data for the mlh1 rad18 strain (AID 175); details: S. cerevisiae mlh1 rad18 strain growth inhibition; at 50.0 µM; active compounds read high
Summary of the method: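 Yeast w/ defined DNA-repair lesions; compound exposure; growth vs vehicle controls → % inhibition.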

| Structure (SMILES) | growth inhibition [1] | growth inhibition [2] | growth inhibition [3] | growth inhibition [4] [%] | growth inhibition [5] | growth inhibition [6] |
| --- | --- | --- | --- | --- | --- | --- |
| CCCCCCCCCCCCCCCCCC(=O)Nc1nc(N)nc(N)n1 | 11.1% | 15.1% | 3.6% | 18.6 | -5.15% | 6.15% |
| OC1CCC2CCCCC2C1 (stereo unspecified) | -7.3% | -16.9% | -15.4% | -25.1 | -1.95% | 2.85% |
| OC(CBr)CBr | 1.8% | -7.45% | 0.4% | -42.8 | -3.05% | 9.9% |
| CCOC(=O)C(C(=O)OCC)(C(=O)C(F)(F)C(F)(F)C(F)(F)C(F)(F)C(=O)C(C(=O)OCC)(C(=O)OCC)c1ccccc1)c1ccccc1 | 3.75% | 0% | -3.7% | -10.6 | 7.75% | 11.1% |
| CCOC(=O)C1=C(OC(OCC)C([Se]c2ccccc2)C(C)C)CCC1 (stereo unspecified) | 65.8% | 33.5% | 65.2% | 42.2 | 58.6% | 51% |
| O=[N+]([O-])c1nc(-[n+]2ccccc2)[n-]c1Br | 4.65% | -1.05% | -1.9% | -49.9 | 4.1% | 8.8% |
| CC(=O)O/C(C)=C/C(C)C | 2.65% | -5.35% | 9% | -3.15 | 2.1% | -8.95% |
| C/C(CC(=O)Nc1ccc(C)cc1)=N\NC(N)=S | -13.5% | -7.7% | 3.45% | 8.3 | -1% | -19.6% |
| O=C1NC(=O)C(c2ccc(Br)c3ccccc23)=C1O | 9.2% | -4.75% | 3.05% | -44.5 | -5.25% | -6.25% |
| CC(C)CC(NC(c1ccccc1)P(=O)(O)O)C(=O)O (stereo unspecified) | -4.15% | -13.2% | -22.1% | -9 | -8.3% | -27.1% |
| C#CN1C(=O)c2c(c(-c3ccccc3)c(-c3ccc(Oc4ccc(-c5c(-c6ccccc6)c6c(c(-c7ccccc7)c5-c5ccccc5)C(=O)N(C#C)C6=O)cc4)cc3)c(-c3ccccc3)c2-c2ccccc2)C1=O | 7.25% | 10.1% | 1.9% | 10.3 | 1.4% | 15.2% |
| CCC(c1ccc(Cl)cc1)N(CC)c1ccccn1 (stereo unspecified) | 7% | -0.4% | 16.6% | -52.4 | 3.5% | -30.2% |
| O=C1c2ccccc2C(=O)c2c1ccc1c2[nH]c2ccccc21 | 2.15% | -4.8% | 3.75% | -67.2 | 0.8% | -4.85% |
| CCOC(=O)OC1CCC2(C)C(=CCC3C2CCC2(C)C(C(C)CCCC(C)C)CCC32)C1 (stereo unspecified) | -3.95% | -19.1% | 0.6% | 9.5 | 4.25% | -4.3% |
| CCCCCCCCCCCCCC(=O)OC | 27.6% | 15.3% | 16.5% | -9.3 | -1.4% | 31.4% |
| COc1cc2c(cc1O)CN1Cc3c(ccc(OC)c3O)C2C1 (stereo unspecified) | -16% | -14.4% | -1.8% | -1.15 | -11.5% | 0.65% |
| CC(=O)Nc1ccc(-c2cn3ccccc3n2)cc1 | 6.6% | -1.5% | 20.7% | 25.6 | 13.7% | 21.8% |
| O=C1OC2CCCC[C@@H]2C2C[C@]34CCCCC3[C@@H](C(=O)O4)C12 (stereo partly specified) | 23.1% | -6.85% | 9.9% | 15.6 | 12% | 42.7% |
| c1ccc(-c2nnsc2-c2ccccc2)cc1 | 17.5% | -4.35% | 27.6% | 10.8 | -3.9% | 20.4% |
| NS(=O)(=O)c1ccc(Nc2c3ccccc3nc3c(C(=O)NCCO)cccc23)cc1 | 51.8% | -30.2% | -15.9% | -3.1 | -10.6% | -1.9% |
| C=CC(=O)OCc1ccc(OC)cc1 | 30.1% | 32.2% | 28.9% | 14.2 | 5.95% | 29.5% |

| Structure (SMILES) | growth inhibition [1] | growth inhibition [2] | growth inhibition [3] | growth inhibition [4] [%] | growth inhibition [5] | growth inhibition [6] |
| --- | --- | --- | --- | --- | --- | --- |
| CCC(=O)C(C)C1=Nc2nnc(CCCCCCCc3nnc4n3C(=O)C(C(C)C(=O)CC)=N4)n2C1=O (stereo unspecified) | -13.7% | 12.3% | 11.8% | -7.4 | -3.05% | -4.35% |
| COc1cccc(C2c3cc4c(cc3OC(N3CCCCC3)C2C)OCO4)c1O (stereo unspecified) | -22.5% | -31.1% | 0.15% | 18.9 | -2.5% | 0.1% |
| Nc1ncnc(N)c1NC(=O)CCCCc1ccccc1 | 4.25% | -12.2% | -13.2% | 4.8 | 1.4% | -5.9% |
| c1ccc(-c2c(-c3ccc4c(c3)OCO4)c(-c3ccc4c(c3)OCO4)c(-c3ccccc3)c3ccccc23)cc1 | 32.4% | 20.6% | 19.8% | 28.2 | -1.95% | 23.4% |
| COc1ccc2ncc(COC(=O)NC3CCCCC3)c(COC(=O)NC3CCCCC3)c2c1 | 36.9% | -2.1% | 24.4% | -0.6 | -4.25% | 22.5% |
| CC(C)=C(CO)CCC(C)C | -9.3% | -22.9% | -10.4% | 16.9 | 6.65% | -0.05% |
| CCOC(=O)c1c(N2CCCC2)ncn(Cc2ccccc2)c1=S | 0.7% | 12.4% | 3.9% | -7.75 | 8.3% | -5% |
| CC(=O)OC1COC(n2cnc3c(N)ncnc32)C(OC(C)=O)C1OC(C)=O (stereo unspecified) | 5.3% | -5.15% | 2.3% | -26.1 | 1.2% | -4.2% |
| CCc1c(Sc2ccccn2)n(COCc2ccccc2)c(=O)[nH]c1=O | -14.5% | -4.4% | -24.9% | -16.4 | -17.8% | -16.1% |
| O=C(CCOP(=O)(NCCCl)NCCCl)c1ccccc1 | 5.2% | -14.8% | 0.25% | 7.25 | -11.7% | 24% |
| CC(=O)OCc1cc(Cl)c(OC(C)=O)c(COC(C)=O)c1 | 7.75% | -10.2% | 8.8% | 20.1 | -9.05% | 3.65% |
| CCC(=O)NC(Nc1cccc(F)c1)(C(F)(F)F)C(F)(F)F | -28.5% | -36.6% | -20.7% | 13.3 | -20.9% | -66.8% |
| COc1cc(C)cc(C(=O)C2=NNCC2c2ccccc2)c1O (stereo unspecified) | 23.1% | 19.4% | 26.8% | 10.9 | 17.1% | 16.2% |
| O=S(=O)(Cc1ccccc1)CC(Br)CBr (stereo unspecified) | 82.9% (active) | 97.2% (active) | 96.1% (active) | 27.4 | 95.2% (active) | 97.2% (active) |
| CCN1CSC(=S)N(Cc2ccccc2)C1 | 16.9% | 6.3% | 50.3% | 4.55 | 28.2% | 32.6% |
| O=C(O)c1ccc(OS(=O)(=O)c2ccccc2)cc1 | 26.5% | 8.1% | 39.7% | 22.4 | 46.9% | 16.3% |
| COc1ccc(-c2cc(C)cc(O)c2)c(OC)c1OC | 7.5% | 6.2% | 21.4% | -8.2 | -9.3% | -11.3% |
| CCCCCOS(=O)(=O)O | -0.3% | 4.3% | -0.6% | -11 | -0.25% | 5.3% |
| CC(=O)Nc1ccccc1/C=C\c1ccccn1 | -21.6% | -9.85% | -15.5% | 1.25 | -5.1% | -11.7% |
| O=C(OC1COC(OC(=O)c2ccc([N+](=O)[O-])cc2)C(OC(=O)c2ccc([N+](=O)[O-])cc2)C1OC(=O)c1ccc([N+](=O)[O-])cc1)c1ccc([N+](=O)[O-])cc1 (stereo unspecified) | -6.15% | 1.65% | -9.9% | -16.9 | -1.3% | 4.3% |
